Most compounds without a hit are left out; they make up all but 2.3% or so of the library.
CHRM1 PAM – human CHRM1 positive allosteric modulation; 0.088% of 360,000 active; CHO-K1 hM1, Fluo-8 calcium fluorescence, ACh EC20; 0% = ACh EC20, 100% = maximal ACh; activation, % at 3 µM; P11229; in the data active = activation above about 19%, passing the limit was not always enough
Target sequence (P11229 whole entry, looked up): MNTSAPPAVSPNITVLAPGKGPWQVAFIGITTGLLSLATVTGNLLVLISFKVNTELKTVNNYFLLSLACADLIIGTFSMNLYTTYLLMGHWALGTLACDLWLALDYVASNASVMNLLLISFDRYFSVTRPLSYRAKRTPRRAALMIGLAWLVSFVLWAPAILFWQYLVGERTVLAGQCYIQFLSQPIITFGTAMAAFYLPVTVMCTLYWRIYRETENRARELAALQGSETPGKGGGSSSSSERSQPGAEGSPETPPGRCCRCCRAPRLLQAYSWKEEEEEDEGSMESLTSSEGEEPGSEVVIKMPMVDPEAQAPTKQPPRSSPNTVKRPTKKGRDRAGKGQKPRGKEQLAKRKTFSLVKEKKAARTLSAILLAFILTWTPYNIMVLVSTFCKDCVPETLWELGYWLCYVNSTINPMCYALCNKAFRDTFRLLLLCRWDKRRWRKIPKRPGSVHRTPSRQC
CHO-K1 Ca antag – counter-screen for M1 antagonists: effect in parental CHO-K1 cells | ATP-induced calcium, Fluo-8 fluorescence | inhibition, % at 3 µM | 0.6% of 360,000 active;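 active = inhibition above a per-plate cutoff, the plate's mean sample inhibition plus 3 SD, cut at about 24% in these data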;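 also: 0% = DMSO plus EC80 ATP and 100% = DMSO alone without ATP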
M1 ag – agonists of human M1 muscarinic receptor; P11229; 0.33% of 360,000 active; CHO-K1 hM1, Fluo-8 calcium fluorescence, agonist mode; 0% DMSO, 100% acetylcholine EC100; activation, % at 3 µM;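 active = activation above the run's mean compound activation plus 3 SD, cut at about 16% in these data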;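 also: peak over basal fluorescence ratio within a 140 s kinetic read after compound addition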
CHRM1 antagonist – antagonists of human M1 muscarinic receptor; P11229; AID 588852; CHO-K1 hM1, Fluo-8 calcium fluorescence, ACh EC80 antagonist; inhibition, % at 3 µM; 1.3% of 360,000 active;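 active = percent inhibition above its own plate's cutoff, namely the mean of that plate's compound wells plus 3 SD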;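 also: peak over basal fluorescence ratio during 140 s after agonist addition; 0% = ACh EC80 plus DMSO and 100% = DMSO alone without agonist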
CHO-K1 Ca ag – M1 agonist counterscreen hit in parental CHO-K1 cells. Fluo-8 calcium fluorescence; scaled to maximal ATP response, vehicle zero. activation, % at 3 µM. 0.48% of 360,000 active. AID 602248; in the data active = activation above about 15%;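 also: untransfected CHO-K1 host cells lacking M1 receptor as counterscreen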
CHO-K1 Ca PAM – counter-screen for M1 PAMs: effect in parental CHO-K1 cells. ATP EC20, Fluo-8 calcium fluorescence; 0% at ATP EC20, 100% at ATP max. activation, % at 3 µM. 0.02% of 360,000 active. AID 602247;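 active = activation above the run cutoff, the mean activation of all test compounds plus 3 SD, cut at about 40% in these data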;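 also: peak over basal fluorescence ratio in a 140 s read after ATP addition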
Active calls of the source: *.

SMILES	CHRM1 PAM	CHO-K1 Ca antag	M1 ag	CHRM1 antagonist	CHO-K1 Ca ag	CHO-K1 Ca PAM
CCN1CCN(c2ncnc3c2cnn3-c2ccccc2)CC1	10	5	-8	-4	1	16
CCOc1ccc(S(=O)(=O)N2CCC(C(=O)NCc3ccccc3CN3CCCC3)CC2)cc1	-17	-19	-7	15	0	15
CCc1nc2ccc(C(=O)N3CCN(C)CC3)cn2c1N(C)CCC(C)C	5	-6	-9	-7	1	20
Cc1cc(NC(=O)C(C)SCC(=O)OCc2c(Cl)cccc2Cl)no1 (stereo unspecified)	-3	14	1	4	4	-13
O=C1N(Cc2cccc(Cl)c2)C[C@@H]2C[C@@H](c3ccccn3)N3CCC[C@@]123	-4	-12	-6	-9	1	20
COc1ccccc1C(CNC(=O)c1ccco1)N1CCCC1 (stereo unspecified)	-30	-3	-8	73*	0	-18
O=C(Nc1ccc2c(c1)OCO2)c1ccc2sc([C@@H]3O[C@H](CO)[C@@H](O)[C@H]3O)nc2c1	3	0	-2	-9	0	4
CCOC(=O)c1sc(NC(=O)Cn2nnc3sc4c(c3c2=O)CCC(C(C)(C)C)C4)nc1C (stereo unspecified)	4	26*	-3	-11	-1	-12
Cc1ccc(C2=NS(=O)(=O)N(C)C(C(=O)NCc3ccccc3)=C2)cc1	2	-15	-5	-4	3	13
COc1ccccc1NC(=O)CN(c1ccccc1)S(=O)(=O)c1ccccc1	5	-9	-1	-2	1	11
Cc1ccc(C(=O)N2C(=S)C(c3ccc(F)cc3)=NC23CCN(C)CC3)cc1	-27	8	-8	56*	1	-6
Cc1oc(-c2ccc(Cl)cc2)nc1CS(=O)CC(=O)NCCN1CCCC1 (stereo unspecified)	0	25*	-11	-2	0	-4
c1ccc(-c2csc3ncnc(NCC4COc5ccccc5O4)c23)cc1 (stereo unspecified)	-16	23	-8	33	4	17
COC(=O)c1ccc(CN2CCC(Oc3cccc(C(=O)N4CCCC4)c3)CC2)cc1	-21	-2	-1	94*	2	4
CC(C)(C)Nc1nc2nonc2nc1NC(C)(C)C	-9	-1	2	9	16*	12
Cc1ccccc1OCCCc1c(C)n[nH]c1C	-1	0	-7	0	5	6
O=C(COc1ccc(Cl)cc1Cl)NC(=S)Nc1ccc(CN2CCOCC2)cc1	-20	4	-6	37*	5	-4
CC(C)NC(=O)N(C)C[C@H]1Oc2ccc(NS(=O)(=O)c3ccccc3)cc2C(=O)N([C@H](C)CO)C[C@@H]1C	7	-13	-2	-14	1	14
O=C(NN1C(=O)NC2(CCCCC2)C1=O)c1ccc(-c2ccc(Cl)cc2)o1	-15	-15	-5	29*	1	-6
COc1ccc(-c2cc3c(=O)n(CC(=O)NCc4ccccc4F)ncn3n2)cc1	-12	26*	0	10	4	6
NC(=O)c1ccc(NC(=O)COC(=O)/C=C/c2ccc3c(c2)OCO3)cc1	3	-12	-1	-13	2	3
COc1cc(/C=C2\CCC(C3CCCC3)C2=O)ccc1OC(C)C (stereo unspecified)	1	-5	0	-4	-1	-1
CCN1CCN(c2ccc(N3CCN(S(=O)(=O)c4cccc([N+](=O)[O-])c4)CC3)nn2)CC1	-23	-4	-10	34*	1	7
CN(C)S(=O)(=O)c1cccc(COC(=O)c2cccnc2Cl)c1	-9	19	1	20	17*	-9
COCCNC(=O)CN(Cc1cccs1)C(=O)CCC(=O)Nc1nccs1	19	-2	-9	-7	2	24
O=C(OCc1ccccc1)N1CCc2ccccc21	3	-6	-5	-15	3	22
COc1ccc(NC(=O)CN2CCN(c3ccc(Cl)cc3)CC2)c(OC)c1	-1	-21	-3	-4	0	42*
C=CCn1c(SCCOc2ccc(OC)cc2)nnc1C(CO)NC(=O)c1ccc(OC)cc1 (stereo unspecified)	-7	25*	-3	17	1	-14
